About 14,000 (4.5%) of roughly 310,000 compounds showed an effect of 50% or more. Effects have a minus sign here. This excerpt belongs to a sample that is enriched for strong results.
These compounds were tested against human ether-à-go-go-related gene (hERG) potassium channel (human, UniProt Q12809) (assay: primary screen, population patch clamp on CHO cells stably expressing hERG; higher = less effect of the substance).
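Also: peak tail current of the secondary pulse compared with the same well before compound.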

Sequence of human ether-à-go-go-related gene (hERG) potassium channel (Q12809 whole entry, looked up): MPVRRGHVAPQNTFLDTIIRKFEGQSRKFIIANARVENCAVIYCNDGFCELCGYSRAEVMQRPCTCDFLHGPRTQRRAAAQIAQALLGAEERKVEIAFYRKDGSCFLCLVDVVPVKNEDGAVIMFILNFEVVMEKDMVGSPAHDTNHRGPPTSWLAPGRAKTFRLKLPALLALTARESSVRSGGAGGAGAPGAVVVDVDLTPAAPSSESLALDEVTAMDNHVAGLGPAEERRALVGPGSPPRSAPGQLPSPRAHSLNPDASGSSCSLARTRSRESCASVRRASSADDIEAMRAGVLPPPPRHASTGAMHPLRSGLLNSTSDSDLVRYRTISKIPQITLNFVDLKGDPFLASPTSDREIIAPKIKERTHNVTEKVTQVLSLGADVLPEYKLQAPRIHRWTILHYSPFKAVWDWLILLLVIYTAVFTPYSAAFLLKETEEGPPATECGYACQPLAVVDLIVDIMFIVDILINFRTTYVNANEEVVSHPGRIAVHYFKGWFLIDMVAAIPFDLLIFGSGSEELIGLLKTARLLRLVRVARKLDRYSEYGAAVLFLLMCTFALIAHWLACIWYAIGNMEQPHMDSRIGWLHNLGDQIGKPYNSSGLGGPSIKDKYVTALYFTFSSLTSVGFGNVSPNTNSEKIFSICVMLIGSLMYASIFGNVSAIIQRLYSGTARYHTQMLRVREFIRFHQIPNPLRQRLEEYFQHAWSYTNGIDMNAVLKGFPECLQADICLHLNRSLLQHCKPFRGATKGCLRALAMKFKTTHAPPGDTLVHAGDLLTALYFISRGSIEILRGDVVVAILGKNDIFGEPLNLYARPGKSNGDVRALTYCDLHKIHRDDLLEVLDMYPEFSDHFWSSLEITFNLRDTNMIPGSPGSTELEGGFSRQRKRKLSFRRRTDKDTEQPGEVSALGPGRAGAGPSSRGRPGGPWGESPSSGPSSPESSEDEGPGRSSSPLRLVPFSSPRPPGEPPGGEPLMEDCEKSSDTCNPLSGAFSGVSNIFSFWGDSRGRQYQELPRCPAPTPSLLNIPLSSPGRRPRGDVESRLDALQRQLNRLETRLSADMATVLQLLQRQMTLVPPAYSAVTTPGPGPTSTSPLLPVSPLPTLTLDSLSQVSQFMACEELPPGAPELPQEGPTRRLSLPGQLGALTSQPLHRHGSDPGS

Structure (SMILES)	hERG current change (%, negative = inhibition) at 10uM [%]
CCOc1ccc(CN2CCN(Cc3ccon3)CC2CCO)cc1 (stereo not drawn)	-62.8
CN(C)CCn1c2c(c(SCC(=O)N3CCc4ccccc43)nc1=O)CCCC2	-44.7
Cc1cc(NC(=O)c2cccc(S(=O)(=O)N3CCC(C)CC3)c2)no1	0.978
Cc1nn(Cc2ccccc2)c(C)c1/C=N/NC(=O)c1ccncc1	-46.4
O=C(CSc1nc2[nH]ncc2c(=O)[nH]1)Nc1cccc([N+](=O)[O-])c1	-19.2
COc1ccc(C2=NN(C(=O)CCC(=O)O)C(c3ccc(Br)cc3)C2)cc1 (stereo not drawn)	29.9
Cc1cc(C(=O)CCl)c(C)n1Cc1ccco1	3.06
CC(C)/C=C1\CCc2c([nH]c3ccccc23)C1=O	9.91
S=c1[nH]nc(COc2cccc(Cl)c2)n1Cc1ccccc1	34.4
CCOC(=O)c1ccc(NCc2ccncc2)cc1	-1.66
COc1ccc(Cl)cc1NC(=O)CSc1nnc(CNC(=O)c2cccs2)o1	-39.8
CCC(=O)NC(c1cccs1)c1cc(Cl)c2cccnc2c1O (stereo not drawn)	-2.87
CC(C)CN1CCN(Cc2cccc3c2OCO3)CC1CCO (stereo not drawn)	-1.45
CCC(C)(C)NCC(=O)Nc1ccc(OC(F)(F)F)cc1	-32.7
Cl.OC(Cc1ccccc1)(c1ccccc1)C1CN2CCC1CC2 (stereo not drawn)	-49.7
Cc1ccc(NC(=O)CS(=O)CC(=O)N(C2CCCC2)C(C)C(=O)NC2CCCCC2)cc1 (stereo not drawn)	-22.5
CC(Sc1nc(=O)cc(N)n1CCc1ccccc1)C(=O)NCc1ccccc1 (stereo not drawn)	3.18
CSc1cccc(NC(=O)C2CCCN(c3ncnc4c3nc3n4CCCCC3)C2)c1 (stereo not drawn)	-47.9
Cc1cnc(NC(=O)CSc2nnc(-c3cccs3)n2C)s1	-59.4
Cc1ccc2c(c1)nnn2C1CCN(CC(=O)NCCc2nc3ccccc3[nH]2)CC1	-27.9
CCCn1c(CN2CCN(C(=O)OCC)CC2)nc2cc([N+](=O)[O-])ccc21	-64

Structure (SMILES)	hERG current change (%, negative = inhibition) at 10uM [%]
CCN(CC)S(=O)(=O)c1cccc(-c2nnc(SCC(=O)NC)n2CCc2ccccc2)c1	-27.3
COc1ccc(OC)c(NC(=O)NNC(=O)c2cc3occc3[nH]2)c1	14.3
CCCCn1c(CN2CCN(c3ccc(F)cc3)CC2)nc2c1c(=O)n(C)c(=O)n2C	-25
CCOC(=O)C1CCCN(CCC(=O)Nc2ccc3c(c2)CCC3)C1 (stereo not drawn)	-50.4
COc1ccc(N2CCN(Cc3nc(N)nc(N4CCCc5ccccc54)n3)CC2)cc1	-27.9
CCOc1ccc(NC(=O)C2CCC(C)(C(=O)O)C2(C)C)cc1 (stereo not drawn)	6.49
CCN(C(=O)c1cc2c(=O)[nH]c3ccc(C)cc3c2s1)c1ccc(OC)cc1	9.09
COc1cc(/C=N/NC(=S)NCCc2ccccc2)cc(OC)c1OC	8.26
CC(C)(C)c1ccc(/C([O-])=C(/C(=S)NCc2ccco2)[n+]2ccccc2)cc1	6.63
Cc1cc(C)c(C(=O)COC(=O)c2nn(C)c(=O)c3ccccc23)cc1C	-30.4
Cc1cccc(-c2noc(-c3ccno3)n2)c1	-53
COc1cc2c(cc1Cl)/C(=C\CCN(C)C)c1ccccc1S2.O=S(=O)(O)O	-35.4
Cc1cc(NC(=O)CN2CCN(C/C=C/c3ccccc3)CC2)c([N+](=O)[O-])cc1C	-12
O=C(c1cccc(-n2cccc2)c1)N1CCN(S(=O)(=O)c2ccccc2)CC1	-32
O=C(COc1ccc(F)cc1)c1ccc2c(c1)CCCC2	-5.65
Cc1cc(C)c2c(CN3CCOCC3)cc(=O)oc2c1	-7.28
CCOC(=O)C1(Cc2cccc(OC)c2)CCN(C(C)CC(C)(C)O)CC1 (stereo not drawn)	-28.5
O=C(CN1C(=O)NC2(CCCc3ccccc32)C1=O)c1ccc(F)cc1 (stereo not drawn)	-17
O=[N+]([O-])c1cc(C(F)(F)F)ccc1N1CCN(S(=O)(=O)c2ccc3ccccc3c2)CC1	9.11
CCOc1cc2[nH]c(=S)n(CCN3CCC(C)CC3)c(=O)c2cc1OCC	-51.2
COc1ccc(-c2cc(=O)oc3cc(OC(=O)C4CCCCC4)c(Cl)cc23)cc1	11.2

Structure (SMILES)	hERG current change (%, negative = inhibition) at 10uM [%]
CCc1nc(SCC(=O)O)c2c3c(sc2n1)COC(C)(C)C3	23.2
CCOc1ccc(CCNC(=O)c2cnccn2)cc1OCC	11.1
CC(C)(C)NCc1cc(Cl)ccc1OCc1cccs1.Cl	-32.5
COc1ccc(C(=O)N2CC3(C)C4CCC3(C)C2(C#N)C4)cc1OC (stereo not drawn)	4.65
COCCNC(=O)Cn1cc(S(=O)(=O)N2CCN(c3ccccc3F)CC2)c2ccccc2c1=O	-2.76
O=C(Nc1cc(Cl)ccc1Oc1ccccc1)c1ccc(F)cc1	-14.1
CC(C)(C)Nc1nc(NN)nc(NC(C)(C)C)n1	11.8
O=C(O)c1ccc2c(c1)S(=O)(=O)c1cc(Cl)ccc1C2=O	19.5
O=C(NCc1ccco1)/C(=C/c1ccc(Cl)cc1)NC(=O)c1ccco1	-14
Cc1ccc(C(=O)NCC(=O)OCCCn2c(=O)[nH]c3ccccc32)cc1	-14.8
COc1c(O)ccc2c1-c1c3c(cc4c1C(C2)N(C)CC4)OCO3 (stereo not drawn)	-28.7
COc1cc2cc(C)c(SCC(=O)N3CCN(C(=O)c4ccco4)CC3)nc2cc1OC	-66
Cc1c(Cl)cccc1N1C(=O)C2ON(c3ccccc3)C(c3cccnc3)C2C1=O (stereo not drawn)	4.12
CCn1c(CCNC(=O)c2ccc(C)cc2)nnc1SCc1ccc(Cl)c(Cl)c1	-45.7
O=C1CCN(Cc2nnnn2CC2CCCO2)c2ccccc2N1 (stereo not drawn)	2.18
O=C(c1ccccc1)c1ccc2c(c1)OCCOCCOCCOCCO2	-65
COc1ccc(-n2c(CNC(=O)c3cccs3)n[nH]c2=S)cc1	27.7
COc1ccc(CN2CCN(C)CC2)cc1OCc1ccccc1	-19
CCOc1ccc(CN2CCN(Cc3c(C)nn(CC)c3C)CC2CCO)cc1 (stereo not drawn)	-45
CCOC(=O)c1ccc(NC(=O)c2ccc(OC(C)C)c(OC)c2)cc1	-3.47
COc1ccccc1NC(=O)/C(=C\c1cccnc1)NC(=O)c1ccc(C)cc1	-71.9

Structure (SMILES)	hERG current change (%, negative = inhibition) at 10uM [%]
CC(C)CC[n+]1ccccc1/C=C/c1ccc(N(C)C)cc1.[I-]	-71.3
Cc1nc2ccccc2c2oc(C(=O)NCCCN3CCCC(C)C3)cc12 (stereo not drawn)	-19
CCCCC(=O)Nc1cc(OCC)c(NC(=O)c2ccccc2[N+](=O)[O-])cc1OCC	-4.27
COc1ccc(O)c(-c2cc(-c3ccccc3[N+](=O)[O-])[nH]n2)c1	-11.7
O=C(c1cccc(Cl)c1)N1CCC(C(=O)N2CCN(Cc3ccccc3)CC2)CC1	-56.2
COc1ccc(C(=O)Nc2ccc(-c3cn4ccsc4n3)cc2)cc1S(=O)(=O)N1CCOCC1	-9.6
O=C(c1cccn2c(=O)c3cc(Br)ccc3nc12)N1CCC2(CC1)OCCO2	-37
Cc1ccccc1-n1nc(C)c2c(C(=O)NN)cc(-c3ccncc3)nc21	38.5
O=C(c1ccccc1[N+](=O)[O-])N1CCC(Cc2ccccc2)CC1	-19
COC(=O)CNC(=O)CSc1nnc(-c2ccc(OC)cc2)n1CC(C)C	4.97
COc1cccc(N=Nc2c(N)[nH]n3c(=O)c4c(nc23)CCCC4)c1	12.2
CCCCc1cc(=O)oc2cc(C)cc(OCC(=O)NCc3ccncc3)c12	-84.1
Cc1ccc(Cl)cc1N1CCN(C(=O)CNC(=O)c2ccc(Br)o2)CC1	-55.9
CCCN1CCC(=O)N([C@H](CSc2ccc(OC)cc2)CC(C)C)CC1	-70.8
COc1ccc(C2CC(c3cccs3)=NN2C(=O)COC(=O)C2CCCCC2)cc1OC (stereo not drawn)	-18.1
Cc1ccc(Nc2nc(-c3ccc(F)cc3)cs2)nc1	17.1
CC(C)(C)C(=O)OCc1nc(-c2ccc3c(c2)OCCO3)cs1	10.8
CN(C)CCn1c(=O)n(-c2cccc(Cl)c2)c(=O)c2c3c(sc21)CCCCC3	-20.7
